About 83,000 compounds went through this panel and 20% of them were active in at least one assay; those are over-represented in the sample as a whole.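 Single-dose data. Exposure time 48 hours. Values below 10 considered active.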 Values without a mark were called inactive. Active and inactive are the calls of the source.
Columns and labels:
Experiment in all cases: NCI-60 one-dose screen, 48 h (100 = growth as untreated, 0 = no growth, -100 = all killed)
Conditions in all cases: 10 µM unless noted
[1] = system: NCI-H23 lung
[2] = system: NCI-H226 lung
[3] = system: NCI-H322M lung
[4] = system: HOP-62 NSCLC
[5] = system: NCI-H460 lung
[6] = system: NCI-H522 lung
[7] = system: A549/ATCC NSCLC
[8] = system: 786-0 renal
[9] = system: COLO 205 colon
[10] = system: DU-145 prostate
[11] = system: K-562 leukemia
[12] = system: MALME-3M melanoma
[13] = system: MDA-MB-231 breast
[14] = system: RXF 393 renal
[15] = system: SF-268 CNS
[16] = system: SF-295 CNS
[17] = system: SF-539 CNS
[18] = system: UACC-257 melanoma
[19] = system: M14 melanoma

`Cc1c(C(N)=O)sc2ncn(CC(=O)NN=C3CCCCC3)c(=O)c12` showed a growth [1] of 111%, a growth [2] of 96.7% and a growth [3] of 116%. It also gave a growth [4] of 104%, a growth [5] of 115% and a growth [6] of 83.8%. For the same molecule, the growth [7] was 111%, the growth [8] was 105% and the growth [9] was 129%. It also gave a growth [10] of 111%, a growth [11] of 103% and a growth [12] of 136%. The growth [13] was 103%, the growth [14] was 83.5% and the growth [15] was 108%. It also gave a growth [16] of 98.6%, a growth [17] of 105% and a growth [18] of 165%. The growth [19] was 105%.

For `CO[C@H](C(=O)[C@@H](O)[C@@H](C)O)[C@@H]1Cc2cc3cc(O[C@H]4C[C@@H](O[C@H]5C[C@@H](O)[C@H](O)C(C)O5)[C@H](O)C(C)O4)c(C)c(O)c3c(O)c2C(=O)[C@H]1O[C@H]1C[C@@H](O[C@H]2C[C@@H](O[C@H]3C[C@](C)(O)C(=O)C(C)O3)[C@@H](O)C(C)O2)[C@H](O)C(C)O1` (stereo partly specified), the growth [1] was -7.26% (active), the growth [2] was 1.78% (active) and the growth [3] was 7.31% (active). For the same molecule, the growth [4] was -2.07% (active), the growth [5] was 4.88% (active) and the growth [6] was -31.9% (active). For the same molecule, the growth [7] was 4.12% (active), the growth [8] was 4.11% (active) and the growth [9] was -52.4% (active). The growth [10] was 9.76% (active), the growth [11] was 9.26% (active) and the growth [12] was -26.8% (active). For the same molecule, the growth [13] was 10.6%, the growth [14] was -54.2% (active) and the growth [15] was 16.4%. For the same molecule, the growth [16] was 6.84% (active), the growth [17] was 0.369% (active) and the growth [18] was -27.4% (active). For the same molecule, the growth [19] was -27% (active).

Work on `CCN(CC)CCNC(=O)n1cc(-c2ccncc2)c(-c2ccc(Cl)c(OC)c2)n1` yielded a growth [1] of 98%, a growth [2] of 61.5% and a growth [3] of 118%. The growth [4] was 66.8%, the growth [5] was 104% and the growth [6] was 81.9%. The growth [7] was 77.5%, the growth [8] was 72% and the growth [9] was 70.1%. The growth [10] was 97.8%, the growth [11] was 85.9% and the growth [12] was 114%. The growth [13] was 79.5%, the growth [14] was 85.3% and the growth [15] was 67.9%. It also gave a growth [16] of 97.7%, a growth [17] of 75% and a growth [18] of 93.1%. For the same molecule, the growth [19] was 78.6%.

`COc1cnc2c(c1)C(=O)c1c-2n(CCCN2CCNCC2)c(=O)c2cc(Cl)ccc12` was tested, and the growth [1] was -63.2% (active), the growth [2] was 18.6% and the growth [3] was 54.3%. For the same molecule, the growth [4] was -24.4% (active), the growth [5] was -81.2% (active) and the growth [6] was 17.4%. The growth [7] was -30.9% (active), the growth [8] was -81.1% (active) and the growth [9] was 22.7%. For the same molecule, the growth [10] was -95.8% (active), the growth [11] was -75.8% (active) and the growth [12] was -51.5% (active). The growth [13] was -73.1% (active), the growth [14] was -1.72% (active) and the growth [15] was -75.6% (active). For the same molecule, the growth [16] was 15.5%, the growth [17] was -93.8% (active) and the growth [18] was 22.4%. The growth [19] was -79.5% (active).

Work on `Cn1cnc([N+](=O)[O-])c1S(=O)(=O)Oc1cccc2ccccc12` yielded a growth [1] of 85.5%, a growth [2] of 88.1% and a growth [3] of 104%. For the same molecule, the growth [4] was 84.6%, the growth [5] was 106% and the growth [6] was -84.3% (active). The growth [7] was 98.4%, the growth [8] was 62.7% and the growth [9] was -89.7% (active). For the same molecule, the growth [10] was 43.1%, the growth [11] was 3.91% (active) and the growth [12] was -39.9% (active). It also gave a growth [13] of 76.3%, a growth [14] of 19.6% and a growth [15] of 83.7%. It also gave a growth [16] of 102%, a growth [17] of 52.8% and a growth [18] of 71%. The growth [19] was -62.9% (active).

`CC(C)(c1ccccc1)c1cc(O)c(C(C)(C)c2ccccc2)cc1O` gave a growth [1] of 38%, a growth [2] of 43.2% and a growth [3] of 59.7%. For the same molecule, the growth [4] was 63%, the growth [5] was 21.9% and the growth [6] was -2.05% (active). For the same molecule, the growth [7] was 28.5%, the growth [8] was 30.5% and the growth [9] was 17%. For the same molecule, the growth [10] was 63.3%, the growth [11] was 13% and the growth [12] was 48.5%. The growth [13] was -1.39% (active), the growth [14] was 63.4% and the growth [15] was 38.7%. For the same molecule, the growth [16] was 25%, the growth [17] was 50.4% and the growth [18] was 11.3%. It also gave a growth [19] of 11.9%.

`CCN(CC)CCNC(=O)C(F)(F)C(F)(F)C(F)(F)F` was tested, and the growth [1] was 114%, the growth [2] was 93.7% and the growth [3] was 114%. It also gave a growth [4] of 95.6%, a growth [5] of 111% and a growth [6] of 110%. The growth [7] was 104%, the growth [8] was 87.2% and the growth [9] was 102%. The growth [10] was 115%, the growth [11] was 109% and the growth [12] was 124%. The growth [13] was 104%, the growth [14] was 98% and the growth [15] was 103%. The growth [16] was 101%, the growth [17] was 90.7% and the growth [18] was 111%. It also gave a growth [19] of 97.7%.

For `O=C1Nc2ccc(Cl)cc2/C1=C\c1c(-c2ccc(F)cc2)nc2ccccn12`, the growth [1] was -20.1% (active), the growth [2] was -30.8% (active) and the growth [3] was 43.6%. The growth [4] was -10.3% (active), the growth [5] was 6.88% (active) and the growth [6] was 11.4%. For the same molecule, the growth [7] was 23.7%, the growth [8] was 24.6% and the growth [9] was 45.7%. The growth [10] was -19% (active), the growth [11] was -39.5% (active) and the growth [12] was 16.6%. The growth [13] was 45.9%, the growth [14] was -13.4% (active) and the growth [15] was 5.15% (active). The growth [16] was -41% (active), the growth [17] was -31.2% (active) and the growth [18] was 75.6%. For the same molecule, the growth [19] was -9.52% (active).

`C=CC(=O)N1CN(C(=O)C=C)CN(C(=O)C=C)C1` was tested, and the growth [1] was 67.4%, the growth [2] was 87% and the growth [3] was 108%. For the same molecule, the growth [4] was 88.3%, the growth [5] was 102% and the growth [6] was -35.4% (active). For the same molecule, the growth [7] was 94.6%, the growth [8] was 95.7% and the growth [9] was -44.4% (active). For the same molecule, the growth [10] was 77%, the growth [11] was 23.5% and the growth [12] was -41.9% (active). It also gave a growth [13] of 103%, a growth [14] of 10.2% and a growth [15] of 85.3%. For the same molecule, the growth [16] was 112%, the growth [17] was 71.7% and the growth [18] was 48%. The growth [19] was 87.1%.
